Out of some 360,000 compounds screened, about 7,300 (2%) were called active. Rule as the data show it: active = inhibition above about 50%; inactive = the rest. What follows is part of a selection rich in actives, with near analogues and random picks from the rest.

This test in a line: blockers of TWEAK-induced Fn14 reporter activity – luciferase reporter cells, uHTS, primary screen (AID 1159606). The settings on record: TWEAK-stimulated Fn14 reporter cells, luciferase luminescence, 8 h; at 10 µM; stronger effect = higher value.
One may read the inhibition as the change of the read-out against control, counted positive when it falls. As for `CC1=NN(/C(=N\c2nnc(C)s2)Nc2ccccc2)[C@H](c2ccc(C)cc2)S1`, the inhibition is -7.27% (inactive).
As for `CC(=O)N1CCN(S(=O)(=O)c2cccc(C(=O)NC3CCC(C)CC3)c2)CC1` (stereo not given), the inhibition was 3.88% (inactive).
Under `COC(=O)c1ccc(NCc2cc(O)ccc2O)cc1` stands 88.9% (active).
Under `CN(C)c1nc(N)nc(CSc2nnnn2-c2cccc3ccccc23)n1` stands -0.11% (inactive); under `Cc1ccc(-n2c(C)cc(C(=O)CN3C(=O)C(=O)N(C4CCCC4)C3=O)c2C)cc1`, 40.7% (inactive); under `CCCc1nc2scc(-c3ccc(C)cc3)c2c(=O)n1N`, 17.3% (inactive).
Under `COCCN(C(=O)C(C)C)c1nnc(-c2ccc(C(C)(C)C)cc2)s1` stands -18% (inactive); under `CC(=O)Nc1ccc(S(=O)(=O)N2CCC(C(=O)N[C@@H](Cc3ccccc3)C(=O)O)CC2)cc1`, -3.83% (inactive).
For the molecule `Cc1ccc2nc(-c3ccco3)c(Cc3cccc(Cl)c3)n2c1`, the inhibition is 10.4% (inactive).
With `CCC(C)NCC(=O)Nc1ccc([N+](=O)[O-])cc1C(=O)Nc1ccccc1F` (stereo not given), the inhibition was 3.23% (inactive).
Under `CSc1ccc(Cl)c(C(=O)OCC(=O)N2CC(C)OC(C)C2)c1` (stereo not given) stands 3.56% (inactive); under `COc1ccc(CCNC(=O)c2c(C)nn(-c3ccccc3)c2Cl)cc1`, -12.5% (inactive); under `CC1(C(=O)Nc2ccc3c(c2)OCCO3)CCN1C(=O)Cc1cc(F)ccc1F` (stereo not given), -3.09% (inactive).
Under `Cc1cc(C)nc(Nc2n[nH]c(-c3ccccc3N)n2)n1` stands 53.5% (active); under `O=C(CNC(=O)c1cccnc1)N/N=C/c1cc(Br)c(O)c(Br)c1`, -15.2% (inactive); under `C#Cc1cc(N2CCN(C(=O)c3ccoc3)CC2)n2nc(-c3cccc(Cl)c3)cc2n1`, -13.9% (inactive).
Under `COc1ccc(-c2[nH]ncc2/C=N/NC(=O)c2cc(Br)ccc2O)c(OC)c1` stands 1.37% (inactive).
Regarding `Cc1ccnc(SCCn2c(N(C)Cc3ccccc3)nc3c2c(=O)n(C)c(=O)n3C)n1`, the inhibition was -11.8% (inactive).
Under `Cc1cc(CNC(=O)C2CCC(=O)N(CCc3ccc(Cl)cc3)C2)no1` (stereo not given) stands 0.87% (inactive).
Take `c1nnc2c3c4c(sc3ncn12)CCC4`: the inhibition is 58.9% (active).
Turning to `O=C(O)c1cc(S(=O)(=O)N(Cc2ccccc2)c2cccc(C(F)(F)F)c2)ccc1Cl`, the inhibition is 9.03% (inactive).
Under `CC1=NN(C(=O)CCCc2ccccc2)C(O)(C(F)(F)F)C1` (stereo not given) stands -10.4% (inactive); under `OC(c1ccccc1)(c1ccccc1)C1CCN(CCCOc2ccccc2)CC1`, 1.25% (inactive); under `CC1(C(=O)Nc2cccc3cccnc23)CCN1C(=O)CCC1CCCC1` (stereo not given), 8.06% (inactive).
Under `CCc1ccccc1OCC(=O)Nc1ccc2c(c1)OCCO2` stands -1.57% (inactive).
Under `Cc1nc(N)nc(Cl)c1CCC1OCCO1` stands -6.2% (inactive).
In the case of `O=C(CCl)Nc1ccc(Sc2ccc(NC(=O)CCl)cc2)cc1`, the inhibition was -24.1% (inactive).
Under `COc1cc(-c2n[nH]c(=S)n2Cc2ccccc2)cc(OC)c1OC` stands -2.96% (inactive); under `COC(=O)[C@@]1(Cc2ccc(F)cc2)[C@H]2c3cc(C(=O)N(C)C)n(CCc4c[nH]c5ccc(OC)cc45)c3C[C@H]2CN1C(=O)c1ccccc1`, 34.5% (inactive).
For `COc1ccc(S(=O)(=O)N2CCCCC2)cc1NC(=O)c1cc([N+](=O)[O-])ccc1N1CCOCC1`, the inhibition was 0.95% (inactive).
Under `COc1ccc(C(=O)Nc2nc(-c3ccc(S(=O)(=O)N4CCOCC4)cc3)cs2)cc1` stands 93.7% (active); under `Cc1ccc2cc(C)c(N3CCN(c4ccc(F)cc4)CC3)nc2c1`, 8.39% (inactive).
Under `CC[C@H]1CN2CCc3cc(OC)c(OC)cc3[C@@H]2C[C@@H]1C[C@H]1NCCc2cc(OC)c(OC)cc21` stands 98% (active).
Under `CN1CCN(C(=O)c2ccc(NC(=O)c3ccc(Br)o3)cc2)CC1` stands 2.47% (inactive); under `Cc1ccc(-c2nc(-c3cccnc3)sc2CC(=O)Nc2ccc(C)c(Cl)c2)cc1`, -0.71% (inactive); under `OCCN1CCN(C(=S)c2ccc(-c3ccccc3)cc2)CC1`, 54.4% (active).
On to `CC(C)C[C@@H](COCc1ccc(Cl)cc1)N1CCN(C(=O)c2ccc(Cl)cc2Cl)CCC1=O`, for which the inhibition is -5.63% (inactive).
Under `Cc1nc(Nc2ccccc2F)c2nnn(Cc3ccccc3Cl)c2n1` stands 20% (inactive); under `COc1ccc(C(=O)Nc2ccccc2C(=O)N/N=C/c2ccc(O)c(OC)c2)cc1`, 103% (active).
Under `O=C(Nc1cccc(F)c1)[C@@H]1CCCN1` stands -1.09% (inactive).
For `Cc1cc(Cl)ccc1NNC(=O)c1snnc1C`, the inhibition was 78.6% (active).
Under `COC(=O)c1ccccc1SC1CC(=O)N(c2cccc(C)c2)C1=O` (stereo not given) stands -5.63% (inactive).
With `C[C@@H]1C[C@@H]2O[C@H]2/C=C\C=C\C(=O)Cc2c(Cl)c(O)cc(O)c2C(=O)O1`, the inhibition was 90.7% (active).
Under `CCCCCCN1C[C@H](O)[C@@H](n2cc(C3CC3)nn2)C[C@@H]1c1ccc(Cl)cc1` stands -1.73% (inactive).
Under `Cc1cc(C(=O)OCC(=O)Nc2ccc(F)c(F)c2)c(C)o1` stands -6.41% (inactive); under `COc1ccc(-n2ncc3c(N4CCCc5ccccc54)ncnc32)cc1`, 58.1% (active); under `CC(C)C(=O)NC(NC(=S)NC1CCS(=O)(=O)C1)C(Cl)(Cl)Cl` (stereo not given), 25.4% (inactive).
Under `S=c1[nH]nc(-c2ccco2)n1/N=C/c1ccc(Br)s1` stands -5.12% (inactive); under `O=C1/C(=C\c2ccccc2Cl)SC(=S)N1CCC(=O)N1CCCc2ccccc21`, 3.74% (inactive); under `CCCc1[nH]nc2c1C(C1CC=CCC1)C(C#N)=C(N)O2` (stereo not given), 53.8% (active).
On to `COc1ccc(CNc2c(CO)cnc3c2cnn3C)cc1`, for which the inhibition was -5.49% (inactive).
Under `CCN(CC)CCNC(=O)c1ccc(NS(=O)(=O)c2ccc3c(c2)OCCO3)cc1` stands 2.79% (inactive); under `CCOc1ccc(C(=O)NC(=S)Nc2ccc(N3CCOCC3)c(Cl)c2)cc1[N+](=O)[O-]`, 62.8% (active).
Under `O=C(C1CCC1)N1CCN(S(=O)(=O)c2ccc([N+](=O)[O-])cc2)CC1` stands 4.46% (inactive); under `CCN(CC)CCn1cnc2c1c(=O)n(CCOC(=O)c1cc(OC)c(OC)c(OC)c1)c(=O)n2C`, -2.5% (inactive); under `COc1ccc(NC(=O)CSCc2ccc([N+](=O)[O-])cc2)cc1OC`, 6.35% (inactive).
For the molecule `Cc1ccc(S(=O)(=O)NCC(C)NS(C)(=O)=O)cc1` (stereo not given), the inhibition is 4.2% (inactive).
Under `Cc1ccc(C(=O)N/C(=C\c2cccs2)C(=O)NCCc2ccccn2)cc1C` stands 5.63% (inactive).
Under `Cc1cc(C(=O)COC(=O)C2CC2)c(C)n1-c1ccc(F)cc1` stands 95.2% (active); under `Cc1ccc(-c2nc3ccc(Cl)cn3c2Cc2ccccc2)cc1`, -22% (inactive).

The values above are taken from PubChem BioAssay AID1159606 (Sanford-Burnham Center for Chemical Genomics, 2016).
